Inconclusive results are not listed. The source made the active and inactive calls. The calls were made as follows: active = hit-call score of the fitted dose curve at least 0.9, where 1 is the maximum; inconclusive = response in the unintended direction; inactive = score below 0.9.
molecular target: human Janus Kinase 2 (Jak2), JAK2 (gene 3717) (UniProt O60674); assay: NVS_ENZ_hJak2: NovaScreen (NVS) Enzymatic Assay for human Janus Kinase 2 (Jak2) (AID 2283169)
Experimental: NVS_ENZ_hJak2 is a biochemical, single-readout assay that uses extracted gene-proteins in a cell-free assay. Measurements were taken 1 hour after chemical dosing in a 384-well plate.NVS_ENZ_hJak2 is one of one assay component(s) measured or calculated from the NVS_ENZ_hJak2 assay. It is designed to make measurements of enzyme activity, a form of enzyme reporter, as detected with fluorescence intensity signals by Fluorescence and electrophoretic mobility shift technology.Data from the assay component NVS_ENZ_hJak2 was analyzed into 1 assay endpoint. This assay endpoint, NVS_ENZ_hJak2, was analyzed in the positive analysis fitting direction relative to DMSO as the negative control and baseline of activity. Using a type of enzyme reporter, loss-of-signal activity can be used to understand changes in the enzymatic activity as they relate to the gene JAK2. Furthermore, this assay endpoint can be referred to as a primary readout, because this assay has produced multiple assay endpoints where this one serves a enzymatic activity function. To generalize the intended target to other relatable targets, this assay endpoint is annotated to the kinase intended target family, where the subfamily is non-receptor tyrosine kinase.
Binding assays used specific radioligands (tritiated, iodinated) with non-radioactive competitive displacement ligands in agonist or antagonist protocols (as indicated) and various reference compounds and inhibitors to titrate specific binding to receptors and transporters. Most enzyme assays (CYPs, kinases, phosphatases, proteases, HDACs) used recombinant protein and specific substrates (fluorescence mostly, some colorimetric and radioactive) and inhibitors, followed by a biochemical separation of substrate and product. All assays for the biochemical HTS were initially run in duplicate at a single concentration (10 uM for CYP450 assays and 25 uM for all others). Assay-chemical combinations meeting a pre-defined threshold (e.g., 30% inhibition and other criteria defined below) were then run in singleton concentration-response format with maximum concentration of 20 uM for CYPs and 50 uM for all others. Each assay was run with positive and negative controls, and concurrent controls on every plate. The follow-up (secondary) screen tested active chemical-pairs in concentration series, as well as a few additional assays not tested in the primary screen, some selected negative inactives, and several cases re-run in the concentration series for confirmatory purposes.

human Janus Kinase 2 (Jak2), JAK2 (gene 3717), sequence (O60674 whole entry, looked up): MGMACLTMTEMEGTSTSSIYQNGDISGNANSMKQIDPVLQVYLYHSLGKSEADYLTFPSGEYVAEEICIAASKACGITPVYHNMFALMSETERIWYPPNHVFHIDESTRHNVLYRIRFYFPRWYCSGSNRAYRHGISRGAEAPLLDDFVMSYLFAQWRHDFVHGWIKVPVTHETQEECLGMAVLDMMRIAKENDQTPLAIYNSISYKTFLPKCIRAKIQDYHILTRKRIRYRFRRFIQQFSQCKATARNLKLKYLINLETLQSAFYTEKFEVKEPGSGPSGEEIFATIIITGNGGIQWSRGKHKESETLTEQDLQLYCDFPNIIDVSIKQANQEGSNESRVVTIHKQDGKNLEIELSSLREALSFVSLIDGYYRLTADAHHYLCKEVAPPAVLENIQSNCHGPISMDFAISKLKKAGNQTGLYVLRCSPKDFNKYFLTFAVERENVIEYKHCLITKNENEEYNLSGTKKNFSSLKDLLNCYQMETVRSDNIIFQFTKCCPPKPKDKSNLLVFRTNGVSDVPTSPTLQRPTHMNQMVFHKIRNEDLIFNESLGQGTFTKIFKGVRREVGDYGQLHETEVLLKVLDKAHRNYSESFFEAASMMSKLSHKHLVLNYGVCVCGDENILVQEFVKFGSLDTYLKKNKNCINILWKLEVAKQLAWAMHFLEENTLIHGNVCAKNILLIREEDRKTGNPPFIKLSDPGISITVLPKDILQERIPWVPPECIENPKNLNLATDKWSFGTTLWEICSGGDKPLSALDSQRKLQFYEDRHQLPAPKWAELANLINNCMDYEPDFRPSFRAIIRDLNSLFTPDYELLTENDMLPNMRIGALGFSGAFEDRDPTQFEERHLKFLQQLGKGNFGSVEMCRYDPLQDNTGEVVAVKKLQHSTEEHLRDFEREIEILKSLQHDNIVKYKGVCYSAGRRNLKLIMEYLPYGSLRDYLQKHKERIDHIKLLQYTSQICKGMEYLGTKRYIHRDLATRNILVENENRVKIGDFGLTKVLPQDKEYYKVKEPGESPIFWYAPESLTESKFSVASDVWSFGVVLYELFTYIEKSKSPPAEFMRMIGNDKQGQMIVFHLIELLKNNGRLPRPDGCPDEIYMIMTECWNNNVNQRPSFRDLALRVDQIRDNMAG

SMILES | outcome
O=C1NC(=O)C(c2ccccc2)(c2ccccc2)N1 | inactive
CN(C)C(=O)NC1(c2ccccc2)CCN(CCC[C@]2(c3ccc(Cl)c(Cl)c3)CCCN(C(=O)c3ccccc3)C2)CC1 | inactive
CC(C)COC(=O)CCCCC(=O)OCC(C)C | inactive
O=C(Oc1ccccc1)c1cccc(C(=O)Oc2ccccc2)c1 | inactive
Cc1cc(SC2=C(O)C[C@@](CCc3ccc(N)cc3)(C(C)C)OC2=O)c(C(C)(C)C)cc1CO | inactive
CCCCCCCCCCCCCCCCO | inactive
CC(C)NCC(O)c1ccc(O)c(O)c1 (stereo not given) | inactive
COc1ccc(OC(F)(F)F)cc1CN[C@H]1CCCN[C@H]1c1ccccc1 | inactive
O=C(O)CC(O)(CC(=O)O)C(=O)O | inactive
CC(C)(O)c1ccc(CNC(=O)c2cccnc2Oc2ccc(F)cc2)cc1 | inactive
